YopH inh: YopH tyrosine phosphatase inhibitors, primary screen, biochemical, fluorescence Ex485/Em525; YopH tyrosine phosphatase [Yersinia enterocolitica]; inhibition, % (test concentration not listed); hit rate 0.16% among 140,000; AID 898, 2007; in the data active means inhibition above about 50%
RmlCD inh mix: RmlC and RmlD coupled enzyme inhibitors, primary screen, biochemical, 384-well, compound mixtures, retest. RmlC/RmlD coupled enzyme inhibition, 384-well mixture HTS. inhibition, % at 5.5 µM. hit rate 0.39% among 110,000. AID 1532, 2009; in the data active means inhibition above about 30%, passing the limit was not always enough
RmlCD fluor art: counter-screen for RmlC/RmlD inhibitors: fluorescence artifact, dose response, artefact control, biochemical | shares compounds with RmlCD inh mix | RmlC/RmlD assay fluorescence artifact counter-screen | calls only | hit rate 96% among 360 | AID 1696, 2009; call rule not given here;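 further: compound alone with no enzyme and no substrates present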
A number is an active result; i = inactive; nt = no result shown; + = active, no number. Shown are actives, neighbours in structure and some others; about 0.44% of the full set was active somewhere.

SMILES	YopH inh	RmlCD inh mix	RmlCD fluor art
CC(C)(C)C(=O)[C@@H]1[C@@H]2C(=O)N(Cc3ccccc3)C(=O)[C@@H]2[C@H]2c3ccccc3C=CN12	i	i	nt
COc1cc2c(cc1OC)-c1cc(OCCN3CCOCC3)nc(=O)n1CC2	i	61	+
CCNS(=O)(=O)c1ccc2c(c1)NCC2	i	nt	nt
O=C1OCC2OC(O)C(O)C(O)C2OC(=O)c2cc(O)c(O)c(O)c2-c2c(O)c(O)c3oc(=O)c4c(c(O)c(O)c5oc(=O)c2c3c54)-c2c1cc(O)c(O)c2O (stereo not given)	nt	35	+
CCOC(=O)N1CCN(C(=O)c2ccc3nc4ccc(Cl)cc4c(=O)n3c2)CC1	i	48	+
COC(=O)CCC(=O)Nc1ccc(NC(=O)CCC(=O)OC)cc1	i	i	nt
O=C(/C=C/c1ccccc1)Nc1cccc(S(=O)(=O)Nc2ccccc2F)c1	i	nt	nt
COc1ccc(Cc2c3cc(OC)c(OC)cc3cc[n+]2C)cc1OC	nt	i	nt
Cc1cc(C)c2c(n1)nn1c(N3CCN(c4ccccc4)CC3)cc(C)nc21	i	i	nt
CCC(CC)NC(=O)CO/N=C/c1ccccc1OC(F)F	i	nt	nt
CC(C)(C)C(=O)[C@@H]1[C@@H]2C(=O)N(C3CCCCC3)C(=O)[C@@H]2[C@H]2c3ccccc3C=CN12	i	nt	nt
O=C1NCCCC2c3c(cc(Br)c(O)c3Br)OC12N1CCOCC1 (stereo not given)	i	i	nt
Cc1[nH]n(-c2ccccc2)c(=O)c1C(C[N+](=O)[O-])c1ccc(F)cc1 (stereo not given)	i	nt	nt
COCCCNC(=O)CC(NS(=O)(=O)c1ccc(F)cc1)c1ccc(OC)cc1 (stereo not given)	68.2	i	nt
COC(=O)C1=CN(CCCN2CCCC2=O)C=C(C(=O)OC)C1c1ccccc1C(F)(F)F	i	68	+
O=S(=O)(Nc1ccc(S(=O)(=O)N2CCCCC2)cc1)c1ccc(Br)s1	i	i	nt
CC/C=C\[C@H](O)[C@H](O)C1=C(C)C(=O)[C@]2(O1)C(=O)N[C@@](OC)(C(=O)c1ccccc1)C2O (stereo not given in full)	nt	i	nt
CCOc1ccc(NC(=O)c2cc3cc4ccc(OC)cc4nc3o2)cc1	i	105.1	+
COc1ccc(-c2cn3cccnc3n2)cc1F	i	nt	nt
CC(C)CC(C(=O)Oc1ccc2c3c(c(=O)oc2c1)CCC3)N1C(=O)c2ccccc2C1=O (stereo not given)	i	nt	+
CC(C)c1cc(NCCCN2CCOCC2)n2c(nc3ccccc32)c1C#N	i	45	+
O=C(c1ccco1)N1CCN(S(=O)(=O)Cc2ccc(Cl)cc2)CC1	i	i	nt
O=C(CN1C(=O)C2CC=CCC2C1=O)Nc1nnc(SCc2c(Cl)cccc2Cl)s1 (stereo not given)	i	i	nt
C#CC(CC)(CC)NC(=S)Nc1cccc(C(C)=O)c1	i	i	nt
COc1ccc(-c2cc3nc[nH]c(=O)c3s2)cc1	i	51	+
SMILES	YopH inh	RmlCD inh mix	RmlCD fluor art
O=C(NCc1ccc(F)cc1)C(=O)NCC1OCCN1S(=O)(=O)c1cccs1 (stereo not given)	i	i	nt
Cc1cc(NCCN2CCOCC2)n2nc(C)c(-c3ccccc3)c2n1	i	i	nt
CCN(CC)c1ccc(/C=N/NC(=O)OC)c(O)c1	i	i	nt
CN(C(=O)C1CCOC1)c1nnc(-c2ccccn2)s1 (stereo not given)	i	i	nt
Cc1ccc2nc(-c3ccc(NC(=S)NCCC(C)C)cc3)sc2c1	i	130	+
Fc1ccc(/C=N/NC(=S)Nc2ccc(Cl)cc2)cc1F	i	nt	nt
O=c1[nH]c(Nc2ccccc2Cl)cc2ccccc12	nt	i	nt
C=CCOC(=O)C1=C(C)NC(SCC(=O)NC(=O)OCC)=C(C#N)C1c1cccnc1 (stereo not given)	i	30.3	+
COC(=O)[C@H](C)NC(=O)Nc1cc(Cl)ccc1C	i	i	nt
Cc1cccn2c(=O)c(C=Nc3ccc(Cl)cc3)c(NCCO)nc12	i	i	nt
O=C(O)c1ccc(N=NN2CCCCCC2)cc1	i	nt	nt
CCO[C@@H]1OC(C(=O)N2CCN(Cc3ccccc3)CC2)=C[C@H](C2CC2)[C@H]1CCCO	nt	i	nt
CC(C)(C)NC(=O)CSc1nc(O)cc(=O)[nH]1	i	nt	nt
O=C(Nc1cccc(Cl)c1)Nc1cccc(Cl)c1	i	i	nt
O=C(/C(=C(\[O-])c1ccccc1)[n+]1ccc2ccccc2c1)c1ccc(Cl)cc1	i	nt	nt
Cc1ccc(CNC(=O)C(C)OC(=O)c2cccs2)cc1 (stereo not given)	i	i	nt
O=C(NCc1ccco1)c1cc2ccc(O)cc2oc1=O	i	86	+
CCCc1cc(NCCCCO)n2c(nc3ccccc32)c1C#N	i	i	nt
Cc1ccc(C(=O)O)cc1N=Cc1cc(Br)cc(Br)c1O	i	nt	+
COc1ccc(C2C=C(c3cccs3)Nc3nc(CCCO)nn32)cc1 (stereo not given)	i	44.0	nt
COc1cccc(/C=C/c2nc3c(cnn3-c3ccccc3)c(=O)[nH]2)c1	nt	nt	+
C=CCn1c(COc2ccccc2)nnc1SC(C)C(=O)N/N=C/c1cc(Cl)ccc1O (stereo not given)	i	i	nt
CCCCc1cc(=O)oc2c(CN3CCCC3)c(O)c(Cl)cc12	i	124	+
Cc1cc2cc(C=C(C#N)C#N)c(Cl)nc2cc1C	i	nt	nt
CCOC(=O)CC(NC(=O)Cc1ccc(F)cc1)c1ccccc1Cl (stereo not given)	i	nt	nt
SMILES	YopH inh	RmlCD inh mix	RmlCD fluor art
COc1ccccc1-c1nnc(N(C)C(=O)C2CCCO2)s1 (stereo not given)	i	37.5	+
COCCCNC(=O)CCCOc1ccccc1	i	i	nt
COc1ccc(C(=O)N/N=C/c2ccc3cccc(OCc4ccccc4)c3n2)cc1	i	i	i
CCN(CC)Cc1c(O)c(Cl)cc2c(C)c(C)c(=O)oc12	i	68	+
Nc1cc(C(=O)O)ccc1Nc1ccccc1	i	i	nt
Cc1ccc(CSc2nnc(-c3ccco3)o2)cc1	i	nt	nt
Clc1ccc(-c2cn3cccnc3n2)cc1Cl	i	i	nt
CC(=O)OCCCNc1cc(SCc2ccco2)c2nonc2c1[N+](=O)[O-]	69.4	nt	nt
O=C(Oc1ccc2c3c(c(=O)oc2c1)CCCC3)c1cccs1	i	nt	nt
O=C(O[C@@H]1OC2COC(=O)c3cc(O)c(O)c(O)c3-c3c(cc(O)c(O)c3O)C(=O)O[C@@H]([C@H]1O)[C@@H]2O)c1cc(O)c(O)c(O)c1	54.1	i	nt
COc1ccc2cc3cc(C(=O)NCC4CCCO4)oc3nc2c1 (stereo not given)	i	105.1	+
CCN1C=C(Cc2cccs2)C2=C(C1)C(c1cccs1)C(C#N)=C(N)O2 (stereo not given)	i	i	nt
Cc1ccc2c(CC(=O)NC3CCCc4ccccc43)coc2c1 (stereo not given)	i	nt	nt
CCOc1cc(S(=O)(=O)NCc2ccccn2)c(C)cc1C	i	nt	nt
CC(C)CNC(=O)CCc1c[nH]c2ccccc12	i	i	nt
COc1cc(CNc2cccc(C(=O)O)c2)cc(Br)c1OCC(=O)NC(C)(C)C	i	nt	nt
COc1c(OC2OC(C(=O)O)C(O)C(O)C2O)cc(O)c2c(=O)cc(-c3ccccc3)oc12 (stereo not given)	i	i	nt
Cc1cc(NCCCn2ccnc2)n2c(nc3ccccc32)c1C#N	i	85	+
N#Cc1c(C(F)(F)F)cc(C2CC2)[nH]c1=O	i	40	+
NC(=O)c1nn(-c2ccccc2)nc1N	i	43	+
CCOC(=O)N1CCN(C(=O)COc2cc(=O)n(CC)c3ccccc23)CC1	i	i	nt
Cc1ccc2nc3c(cc(C(=O)NCC4CCCO4)c(=N)n3CCCOC(C)C)c(=O)n2c1 (stereo not given)	i	126	+
Nc1ccc(-c2nc3ccc(-c4nc5ccccc5o4)cc3[nH]2)cc1	i	+	+
CCN(CC)c1ccc(C=Nc2cc(C)cc(C)c2)c(O)c1	i	nt	nt
N#Cc1c(N)n(CCOC(=O)c2cccc(Br)c2)c2nc3ccccc3nc12	i	i	nt
CN1C[C@H](CNC(=O)OCc2ccccc2)C[C@@H]2c3cccc4c3c(cn4C)C[C@H]21	i	i	nt

High-throughput results (PubChem)
